{
  "source": "the supplement of paper PMC11417369",
  "note": "In all, about 25,000 sequences were measured (“ln(normalized median fluorescence intensity)”: median about 9.7, highest 2% from about 11 on). This is one part of a sample in which the highest values are shown more often than they occur.",
  "data": [
    {"test_system": "PfAP2-HC AP2 domain (GST-tagged)", "test": "gcPBM binding intensity (ln(normalized median fluorescence intensity)); higher = stronger DNA binding", "procedure,_shortened": "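DNA-binding domains from P. falciparum, fused to GST and produced in E. coli, were put on an Agilent 4 × 180k double-stranded probe array for 1 h in 1× PBS holding 1% milk, 0.2 mg/ml BSA, 0.5% salmon testes DNA and 0.03% Triton X-100. Probes were primer-extended, 36 bp long and drawn from intergenic genomic regions, with negative controls included. After Alexa488 anti-GST antibody detection and a 488 nm scan, binding intensity was set as the highest Masliner-normalised natural-log median intensity across replicate spots of either probe orientation.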", "values": [
      {"sequence": "AAATATAAATATACTCGTACATATATATATATATAT [XGTACX_site6940]", "gcPBM binding intensity (ln)": 9.72},
      {"sequence": "ATATTGACAGGAAAAATTTTCTTTGAATCTTTAAAA [CACACA_negctrl_site1191]", "gcPBM binding intensity (ln)": 9.29},
      {"sequence": "GTATGTATAATATACACACTCACAAGCATTCAAATA [CACACA_site267]", "gcPBM binding intensity (ln)": 9.76},
      {"sequence": "TTATACTGTATAGTCGCACACAAAAATATAAAATAT [CACACA_site3869]", "gcPBM binding intensity (ln)": 9.98},
      {"sequence": "TACAATTTAAAACACACACACAATAATACATATATA [CACACA_site1251]", "gcPBM binding intensity (ln)": 11},
      {"sequence": "ATATACATTAAATGAACACACATAAATAAATTACAT [CACACA_site2852]", "gcPBM binding intensity (ln)": 9.89},
      {"sequence": "AATATTCATATGCAGGTGCATTAATTTTTATTAATT", "gcPBM binding intensity (ln)": 9.65},
      {"sequence": "TTAATGTACAGACACCCACACACAAACAAATATATA [CACACA_site8888]", "gcPBM binding intensity (ln)": 10.2},
      {"sequence": "GATACCTATAGACACACACACATACCTATATACATA [CACACA_site7586]", "gcPBM binding intensity (ln)": 10.9},
      {"sequence": "TTTTTTAAAAAAGTTTTCTGTATTTATATATATATA [CACACA_negctrl_site31]", "gcPBM binding intensity (ln)": 9.48},
      {"sequence": "TAATTATGCAGACACACACACACACCCAACTAAAAA [CACACA_site2569]", "gcPBM binding intensity (ln)": 10.4},
      {"sequence": "CTCCATATTAGACACACACACAAATGAAAAAAATAT [CACACA_site7420]", "gcPBM binding intensity (ln)": 10.2},
      {"sequence": "CGCACACGCAGACACACACACACATATAAATAAATA [CACACA_site7101]", "gcPBM binding intensity (ln)": 10.8},
      {"sequence": "CAAAAGAAGGTAAACACACACACACGCATACAAAAA [CACACA_site7724]", "gcPBM binding intensity (ln)": 10.4},
      {"sequence": "TCAAAGCACAGATACACACACATATATATATATATA [CACACA_site287]", "gcPBM binding intensity (ln)": 10.1},
      {"sequence": "AAAAATTTGGCATACACACACACACGCACACGCACA [CACACA_site6422]", "gcPBM binding intensity (ln)": 10.6},
      {"sequence": "AAAATATATATTAACACACACACAAAAAAAAAAAAA [CACACA_site1325]", "gcPBM binding intensity (ln)": 11.2},
      {"sequence": "TTATTTATTTATTATAGTTCACTTGAAAATACAAGA [CACACA_negctrl_site1480]", "gcPBM binding intensity (ln)": 9.38},
      {"sequence": "ATAATCCACAAGCACACACACACACCCATATATATA [CACACA_site1268]", "gcPBM binding intensity (ln)": 10.6},
      {"sequence": "AAAAAACAAAAACACACACACACATATATATATATA [CACACA_site3654]", "gcPBM binding intensity (ln)": 10.9},
      {"sequence": "CACCCATACAGACATACACACACATATATATTAATA [CACACA_site8077]", "gcPBM binding intensity (ln)": 10.2},
      {"sequence": "TTCACTAATAAATACGCACACATATACAGATATATA [CACACA_site4887]", "gcPBM binding intensity (ln)": 9.94},
      {"sequence": "TTTTTATTTGGTTGTGTACACATATATATATATATA [CACACA_site5844]", "gcPBM binding intensity (ln)": 9.84},
      {"sequence": "AAAATAAAATAAAACACAAAAAAATAAAACAAAATA [CACACA_negctrl_site16]", "gcPBM binding intensity (ln)": 9.78},
      {"sequence": "AAAAAATAAAAAAAAACACACACATACAAGCATATA [CACACA_site8451]", "gcPBM binding intensity (ln)": 11.1},
      {"sequence": "GCATAAGAAATAAATAGTACACACATAGACACACAC [XGTACX_site3095]", "gcPBM binding intensity (ln)": 11.3},
      {"sequence": "AAATTATTTCCGTGTACACATAAATATATATTTTAT [CACACA_site5121]", "gcPBM binding intensity (ln)": 9.89},
      {"sequence": "AATAATAGAAGCACCCACCCACCACCACCCACACAT [CACACA_negctrl_site1033]", "gcPBM binding intensity (ln)": 10.9},
      {"sequence": "CAAATACACCAACACACACACACAAAAAAAAAAAAA [CACACA_site514]", "gcPBM binding intensity (ln)": 11.3},
      {"sequence": "TTTTGAAGTAATACATGTACTTAAATTACTAAAAAA [XGTACX_site1955]", "gcPBM binding intensity (ln)": 9.47},
      {"sequence": "ATGAACATATCAATTCTCAAAATAGGATGAGAGCAT [CACACA_negctrl_site230]", "gcPBM binding intensity (ln)": 9.6},
      {"sequence": "AAAAAAAAAAAAAACACACACACAAATACAAATGGT [CACACA_site1721]", "gcPBM binding intensity (ln)": 10.5},
      {"sequence": "CACAAACACCCAAACACACACACACCGACATACATA [CACACA_site4410]", "gcPBM binding intensity (ln)": 11.1},
      {"sequence": "CTTATATAATTCGATAGTACATATTTTTATATATAT [XGTACX_site4045]", "gcPBM binding intensity (ln)": 9.68},
      {"sequence": "TATATACACAAACACACACACACATACACCCACATA [CACACA_site8504]", "gcPBM binding intensity (ln)": 10.8},
      {"sequence": "TGTTAATTAAAACATCATTAATATTATTAAAAATAC [XGTACX_negctrl_site509]", "gcPBM binding intensity (ln)": 9.36},
      {"sequence": "TATTATTTTTCATATGCATGCAAAAATAAAAAAATA [TGCATGCA_site350]", "gcPBM binding intensity (ln)": 9.31},
      {"sequence": "TCTTTTTAAATATATACACACCGTGTCTACAGATAC [CACACA_site5784]", "gcPBM binding intensity (ln)": 9.88},
      {"sequence": "AAATGTTCTTAAAAATGAATAATATATATATATATA [CACACA_negctrl_site796]", "gcPBM binding intensity (ln)": 9.41},
      {"sequence": "TATATATATATATACACACACACACCGATATATATA [CACACA_site8813]", "gcPBM binding intensity (ln)": 10.5},
      {"sequence": "AAGGATCACGCACAAACACACATATTTATATTTATA [CACACA_site6405]", "gcPBM binding intensity (ln)": 9.95},
      {"sequence": "TGAATATTTACTTTAGCACACAATTTGTATTTGATT [CACACA_site960]", "gcPBM binding intensity (ln)": 9.86},
      {"sequence": "TGAATAATAAAAAATACACACACATATATATATATT [CACACA_site9146]", "gcPBM binding intensity (ln)": 10.1},
      {"sequence": "TATACAGATAAATACACACACATATATATATATATA [CACACA_site4178]", "gcPBM binding intensity (ln)": 9.86},
      {"sequence": "ATATATATTTAAACTACACACGCATATCTTAGAAAT [CACACA_site8348]", "gcPBM binding intensity (ln)": 10.1},
      {"sequence": "TCTTAATTTGTTATATGTACATAATATAATTGTATA [XGTACX_site5184]", "gcPBM binding intensity (ln)": 9.55},
      {"sequence": "TATATAGCTAAAAACACACAAATATGTACACATAAA [CACACA_site7665]", "gcPBM binding intensity (ln)": 9.88},
      {"sequence": "TTTCGTCATTTTGTTTTTAATTCTACAATTTAGTTA [XGTACX_negctrl_site286]", "gcPBM binding intensity (ln)": 9.66},
      {"sequence": "TTTTTCAGATCCTATATAGTATCATATAAATTCCAT [CACACA_negctrl_site56]", "gcPBM binding intensity (ln)": 9.39},
      {"sequence": "AACGCACGAGGACACACACACATATTTATATTTATA [CACACA_site6608]", "gcPBM binding intensity (ln)": 11.4},
      {"sequence": "TGTATTTATTAATGTACACACATGCGTATGTTCGTT [CACACA_site5892]", "gcPBM binding intensity (ln)": 9.96},
      {"sequence": "GTATCAAAAGAATACACACACACATACAGATATATA [CACACA_site5975]", "gcPBM binding intensity (ln)": 11.2},
      {"sequence": "TACATATTACTATTCAGTACATATTTTTTTTTCATT [XGTACX_site7468]", "gcPBM binding intensity (ln)": 9.81},
      {"sequence": "TATACCTATAGACACACACACATAAATAGATATATA [CACACA_site6748]", "gcPBM binding intensity (ln)": 11.1},
      {"sequence": "ATTATTTTGTTTATTACATGCAGGTGTATATTACAG [TGCATGCA_site723]", "gcPBM binding intensity (ln)": 9.59},
      {"sequence": "ATTATGCACCAACACACACACACACTCCTAAAAAAT [CACACA_site8822]", "gcPBM binding intensity (ln)": 11},
      {"sequence": "GTATAATAGAAACACACACACACACCCAAAAAAAAA [CACACA_site2010]", "gcPBM binding intensity (ln)": 10.7}
    ]}
  ]
}
